Laboratory results from PubChem BioAssay (NCATS).
Results filed as inconclusive are left out. Values without a mark were called inactive. Calls of active or inactive are those of the source. Calls come from the whole dose curve; as a rule, active = well fitted cell-killing curve with a large enough effect; inconclusive = small, poorly fitted or top-dose-only effect, or effect the other way; inactive = no such curve, though single readings can be large or run the other way.

Experiment: Quantitative High-Throughput drug screen in 47 multiple myeloma cell lines against the NCATS MIPE library collection: OPM2_DSMZ cell viability assay (AID 1919872); note: nearly all actives have a fitted effect of over 30% in size
Details: OPM2 myeloma viability, CellTiter-Glo ATP luminescence, 48 h; series mostly up to 45.8 µM; viability (% of DMSO): at the top concentration
Excerpt: PI: Beverly A. Mock Ph.D.
Laboratory of Cancer Biology and Genetics,
Center for Cancer Research, National Cancer Institute,
National Institute of Health, Bethesda, Maryland
Drug resistance and disease progression are common in multiple myeloma (MM) patients, underscoring the need for new therapeutic combinations. […] We hypothesized that effective combinations would reduce MYC expression and enhance p16 activity. […] These preclinical data identify potentially useful drug combinations for evaluation in drug-resistant MM and reveal potential mechanisms of combined drug sensitivity.
Described herein is the primary MIPE qHTS used to cherrypick compounds. Validated compounds were then further tested for potential synergistic activiy.
[1] Peat TJ, Gaikwad SM, Dubois W, Gyabaah-Kessie N, Zhang S, Gorjifard S, Phyo Z, Andres M, Hughitt VK, Simpson RM, Miller MA, Girvin AT, Taylor A, Williams D, D'Antonio N, Zhang Y, Rajagopalan A, Flietner E, Wilson K, Zhang X, Shinn P, Klumpp-Thomas C, McKnight C, Itkin Z, Chen L, Kazandijian D, Zhang J, Michalowski AM, Simmons JK, Keats J, Thomas CJ, Mock BA. Drug combinations identified by high-throughput screening promote cell cycle transition and upregulate Smad pathways in myeloma. Cancer Lett. 2023 Aug 1;568:216284. doi: 10.1016/j.canlet.2023.216284. Epub 2023 Jun 24. PMID: 37356470; PMCID: PMC10408729.
SEQUENCE No. (e.g., 1, 2, 3, etc.); […] (e.g., Cells, Incubation, Reagent, etc.); VALUE and DESCRIPTION.
1; Cells; 5 uL; white, solid bottom 1536-well Greiner assay plate.
2; Compounds; 23 nL; Kalypsis pin tool (Wako USA) equipped with a 1536-well pin head to transfer to the assay plates.
3; Incubation; 48 hours; 37C incubation.
4; Reagent;5uL; CellTiter Glo (Promega).
5; Detector; 425V; Luminescence; Viewlux PerkinElmer.
NOTES (numbers refer to Sequence numbers above)
1. The cell-based screening methods employed in this study were like those previously published. Briefly, the corresponding myeloma cell lines were screened in 1,536-well plates with 500 cells, 5-uL per well for inhibition of cell viability (assessed by measuring ATP levels with CellTiterGlo).
2. NCATS MIPE 4.0 library of approved and investigational drugs were added using the Kalypsis pin tool. Wells treated with DMSO only for 100% viability and media only wells for 0% viability were used as controls.
3. The assay plates were covered and incubated for 48 hours in a 37C, 5% CO2 incubator with controlled humidity.
4. After 48 hours, CellTilter-GloTM luminescent substrate mix (Promega) reagent was added to the assay plate and plates we incubated for 5 min at room temperature.
5. Signal was measured as median relative luminescence units on a ViewLux (PerkinElmer) multiplate reader.
[1] Heske CM, Davis MI, Baumgart JT, Wilson K, Gormally MV, Chen L, Zhang X, Ceribelli M, Duveau DY, Guha R, Ferrer M, Arnaldez FI, Ji J, Tran HL, Zhang Y, Mendoza A, Helman LJ, Thomas CJ. Matrix Screen Identifies Synergistic Combination of PARP Inhibitors and Nicotinamide Phosphoribosyltransferase (NAMPT) Inhibitors in Ewing Sarcoma. Clin Cancer Res. 2017 Dec 1;23(23):7301-7311. doi: 10.1158/1078-0432.CCR-17-1121. Epub 2017 Sep 12. PMID: 28899971; PMCID: PMC6636827.
Potency is the fitted concentration of half-maximal effect.

| Structure (SMILES) | viability (% of DMSO) | Potency |
| --- | --- | --- |
| Cc1c(C)c2c(c(C)c1O)CCC(C)(COc1ccc(CC3SC(=O)NC3=O)cc1)O2 (stereo not given) | 117% |  |
| O=NN(CCCl)C(=O)NCCCl | 107% |  |
| NC(=O)c1ccc(I)c([N+](=O)[O-])c1 | 96.7% |  |
| COc1ccccc1[C@H](c1cccc2ccccc12)[C@@](C)(C#N)C(=O)N1CCC(c2cccc(C(F)(F)F)c2)CC1 |  | 8.33 µM (active) |
| CC(=O)Oc1ccccc1C(=O)O | 107% |  |
| CCOC(=O)N[C@@H]1CC[C@@H]2[C@@H](C1)C[C@H]1C(=O)O[C@H](C)[C@H]1[C@@H]2C=Cc1ccc(-c2cccc(F)c2)cn1 | 82.9% |  |
| O=C(Nc1cccnc1)N1CCC(Cc2cccc(Oc3ccc(C(F)(F)F)cn3)c2)CC1 | 97.3% |  |
| CC1(C)Cc2c(-c3ccccc3)c(-c3ccc(Cl)cc3)c(CC(=O)O)n2C1 |  | 23.5 µM (active) |
| CC(=O)NC(C)c1ccc(Oc2ccc(OC(C)C)cc2)cc1 (stereo not given) |  | 8.33 µM (active) |
| C[C@]1(c2nc3c(C(N)=O)cccc3[nH]2)CCCN1 | 99.9% |  |
| CC(C)NCC(O)COc1ccc(COCCOC(C)C)cc1 (stereo not given) | 104% |  |
| CS(=O)(=O)c1cccc(CNc2nc(Nc3ccc4c(c3)CCC(=O)N4)ncc2C(F)(F)F)c1 |  | 20.9 µM (active) |
| Cn1cc(-c2ccc3nnc(C(F)(F)c4ccc5ncccc5c4)n3n2)cn1 | 78.4% |  |
| Cc1cccc(-c2nn(C(=S)Nc3ccccc3)cc2-c2ccnc3ccccc23)n1 | 96% |  |
| CCOc1ccc(Cc2cc([C@@H]3O[C@H](CO)[C@@H](O)[C@H](O)[C@@H]3O)ccc2Cl)cc1 | 107% |  |
| CCC(=O)N[C@H]1CC[C@H](C(=O)N(C)c2ccc(-c3nc4ccccc4o3)cc2)C1 | 83.7% |  |
| COc1ccc(-c2c(-c3ccc(O)cc3O)n[nH]c2C)cc1 | 92.5% [at 92.2 µM] |  |
| COc1ccccc1-c1cccc(-c2c(O)c3cc(C#N)c(Cl)cc3[nH]c2=O)c1 | 80.8% [at 92.2 µM] |  |
| Cn1cnc([N+](=O)[O-])c1Sc1ncnc2nc[nH]c12 |  | 0.833 µM (active) |
| O=C(C1CC1)N1CC[C@@H](Cn2c(-c3ccc(-c4ccc5occc5c4)cc3)nc3cnccc32)C1 |  | 20.9 µM (active) |

| Structure (SMILES) | viability (% of DMSO) | Potency |
| --- | --- | --- |
| O=C(C=Cc1ccc(/C=C/C(=O)Nc2ccc(C3=NCCN3)cc2)cc1)Nc1ccc(C2=NCCN2)cc1 |  | 0.662 µM (active) |
| OC(CN1CCC(Cc2ccc(F)cc2)CC1)c1ccc(Cl)cc1 (stereo not given) | 102% |  |
| CNC(=O)c1ccc(C)c(-n2c(C)cc(OCc3ccc(F)cc3F)c(Br)c2=O)c1 | 77.3% |  |
| Cc1cnc(NC(=O)C2=C(O)c3ccccc3S(=O)(=O)N2C)s1 | 105% |  |
| O=C1CCc2cc(OCCCCc3nnnn3C3CCCCC3)ccc2N1 | 108% |  |
| CNC[C@H](O)c1cccc(O)c1 | 114% |  |
| CC[C@@H](C)[C@H](NC(=O)[C@H](CC1CCCCC1)NC(=O)c1ccno1)C(=O)N1CCC2(CCc3ccccc32)CC1 |  | 11.8 µM (active) |
| CS(=O)(=O)c1ccc(C(=O)Nc2ccc(Cl)c(-c3ccccn3)c2)c(Cl)c1 | 99.9% |  |
| Oc1ccc(C2CNCCc3c2cc(O)c(O)c3Cl)cc1 (stereo not given) | 115% |  |
| COc1nc(-c2ccc3c(c2)OCO3)n(-c2ccc(NC(=O)CSc3ccccc3)cc2)n1 | 130% |  |
| Nc1nc2ccc(OC(F)(F)F)cc2s1 |  | 18.7 µM (active) |
| CC(c1cc2ccccc2s1)N(O)C(N)=O (stereo not given) | 103% |  |
| COc1ccc(-c2ccc3c(N4CCOC[C@H]4C)nc(N4CCOC[C@H]4C)nc3n2)cc1CO |  | 0.0209 µM (active) |
| Nc1ccc(S(=O)(=O)Nc2ccnn2-c2ccccc2)cc1 | 108% |  |
| Nc1cccc(S(=O)(=O)N2CCCN(S(=O)(=O)c3ccc4c(c3)OCCO4)CC2)c1 | 99.3% |  |
| COc1cc2c(cc1OC)CN(CCc1ccc(NC(=O)c3cccc4c(=O)c5cccc(OC)c5[nH]c34)cc1)CC2 | 90.5% |  |
| Cc1csc(NC(=O)c2sc3nc4c(c(C(F)(F)F)c3c2N)CCC4)n1 | 97.9% |  |
| CCn1cc(C(=O)O)c(=O)c2cc(F)c(N3CCNC(C)C3)c(F)c21 (stereo not given) | 109% |  |
| CCc1ccc(CCOc2ccc(CC3SC(=O)NC3=O)cc2)nc1 (stereo not given) | 93.4% |  |
| CCCCNc1cc(C(=O)O)cc(S(N)(=O)=O)c1Oc1ccccc1 | 123% |  |
